About 13,000 (27%) of roughly 48,000 compounds showed an effect of 50% or more. Some of the results follow.
Each compound was assayed on Wolbachia pipientis (assay: Anti-Wolbachia Cell-Based Screen). Details: 5 µM.
Format: functional
Parameters: scale not given: in the data most compounds retested in dose-response had high values
In the case of `Cc1ccccc1S(=O)(=O)CCOC(C)C`, the “Percent Effect” value was -3.521%. For `Cc1noc(C2CCCN(C(=O)c3cc(Cl)c(Cl)n3C)C2)n1` (stereo unspecified), the “Percent Effect” value was 3.125%. With `CN1CCC(NC(=O)Nc2ccc(F)c(Br)c2)C1=O` (stereo unspecified) the “Percent Effect” value was -1.465%. For `CCOc1cc(C(=O)N2CCCC(n3cncn3)C2)ccc1C` (stereo unspecified), the “Percent Effect” value was 31.02%. In the case of `CC(=O)N1N=C(c2ccccc2)OC1C(=O)NCC(=O)OC(C)(C)C` (stereo unspecified), the “Percent Effect” value was 126.7%. For `CCOCC1CN(C(=O)c2ccoc2)Cc2cnn(C)c21` (stereo unspecified), the “Percent Effect” value was 92.74%. `CC(C)(C)CN(CCC#N)C(=O)Cc1ccc(-n2cnnn2)cc1` was tested, and the “Percent Effect” value was -11.58%. With `O=C(NCc1ccccc1CN1CCC(O)CC1)Nc1ccccn1` the “Percent Effect” value was -0.8138%. For `CCOCCCn1c(NC(=O)c2cnc(C)cn2)nc2ccccc21`, the “Percent Effect” value was 19.12%. For `Cc1nc(CN2CCN(C)C(=O)C23CCN(CC2CCCC2)CC3)cs1`, the “Percent Effect” value was 121.4%. `COc1cccc(OCC2CCCN(C3CCN(C(C)=O)CC3)C2)c1` (stereo unspecified) was tested, and the “Percent Effect” value was -9.945%. `Cn1cc(CN2CCC(CCC(=O)Nc3ccccc3Cl)CC2)cn1` was tested, and the “Percent Effect” value was 1.121%. With `CN1CC2(COCCN(C(=O)c3ccco3)C2)OCC1=O` (stereo unspecified) the “Percent Effect” value was -13.58%. With `Cc1cc(N2CCC(n3cc(CN4CCSCC4)nn3)CC2)ccn1` the “Percent Effect” value was -12.68%. In the case of `C1CC(CN2C[C@@H]3C[C@@H](c4nnc(C5CC5)o4)O[C@@H]3C2)C1`, the “Percent Effect” value was 108.7%. For `Cc1cc(C(O)CCNC(=O)COc2ccccc2F)c(C)o1` (stereo unspecified), the “Percent Effect” value was 1.741%. In the case of `CCn1c(C)cc(C(=O)N2CCCC(c3nc(C)no3)C2)c1C` (stereo unspecified), the “Percent Effect” value was 12.03%. With `Cc1nn(C)cc1-c1cc(C(F)F)n2nc(CCC(=O)O)nc2n1` the “Percent Effect” value was 110.6%. `CC(C)(C)C(=O)NCCn1ccc(-c2ccccn2)n1` was tested, and the “Percent Effect” value was 67.15%. With `O=C(O)C(F)(F)F.O=C(c1ccc[nH]1)N1CCCn2c(CNC3CCC3)nnc2C1` the “Percent Effect” value was 88.36%. In the case of `Cc1csc(C2CCCN(C(=O)c3cnc[nH]3)C2)n1` (stereo unspecified), the “Percent Effect” value was -6.546%. With `Cc1cc(C(=O)N2CCC3(CC2)c2nc[nH]c2CCN3CC(C)C)no1` the “Percent Effect” value was -20.9%. In the case of `CCCS(=O)(=O)CC(=O)N1CCN(CC2CC2)c2ccccc21`, the “Percent Effect” value was -17.3%. For `O=C(c1cnc(NCCC2CCCO2)c(Cl)c1)N1CCCCC1` (stereo unspecified), the “Percent Effect” value was -6.452%. In the case of `Cc1cnn(CCNCc2ccc(OCc3csc(C)n3)cc2)c1`, the “Percent Effect” value was -5.1%. `O=C(CN1CCCC1Cn1cncn1)NCCOc1ccccc1` (stereo unspecified) was tested, and the “Percent Effect” value was 108.3%. In the case of `COCC(=O)N1C[C@H]2CC[C@@]3(N=C(c4ccccc4)NC3=O)[C@H]2C1`, the “Percent Effect” value was -3.823%. With `CC(C)Cc1nc(CN2CC(=O)N(C)c3ccccc3C2=O)no1` the “Percent Effect” value was -12.92%. `Cc1cnn(CC2CCCCN2CC(=O)N(C)Cc2ccc(C)o2)c1` (stereo unspecified) was tested, and the “Percent Effect” value was -2.749%. In the case of `CC(C)n1ccnc1C1CCCN(c2cc(C(=O)NC3CC3)ccn2)C1` (stereo unspecified), the “Percent Effect” value was 11.95%. `Cc1ncccc1C(=O)NC1CC(=O)N(CC(F)(F)F)C1` (stereo unspecified) was tested, and the “Percent Effect” value was -0.2034%. With `CNC(=O)C(C)(C)NC(=O)c1cc(OCC2CCC2)cc(C(=O)OC)c1` the “Percent Effect” value was -3.572%. In the case of `CC(C)C(NC(=O)NCCNc1ccccn1)c1cccs1` (stereo unspecified), the “Percent Effect” value was -3.383%. In the case of `Cc1ncsc1C(=O)N1CCCCC1c1cc2nc(C)c(C)c(O)n2n1` (stereo unspecified), the “Percent Effect” value was 146.5%. With `O=C(NCC1(N2CCOCC2)CCSC1)Nc1cn[nH]c1` (stereo unspecified) the “Percent Effect” value was 6.407%. For `CC(CO)CNC(=O)c1cc2cccc(F)c2o1` (stereo unspecified), the “Percent Effect” value was -10.54%. `Cc1noc(NCc2cc(F)ccc2F)n1` was tested, and the “Percent Effect” value was 5.671%. For `O=C(C1CCCC1)N1CCN(Cc2ccncc2)[C@@H]2CS(=O)(=O)C[C@@H]21`, the “Percent Effect” value was -3.8%. With `CC1CCN(S(=O)(=O)N2CCCC(c3cccc(C(=O)O)c3)C2)CC1` (stereo unspecified) the “Percent Effect” value was -0.2169%. `CCCN(Cc1ccc(OC)nc1)Cc1ccccc1OC` was tested, and the “Percent Effect” value was 7.541%. `CN(C)C(=O)c1cccn1-c1ccc2c(c1)OCCO2` was tested, and the “Percent Effect” value was 99.12%. `COCCN1CCC(Cc2cncc(-c3ccc(C(=O)O)cc3)n2)C1` (stereo unspecified) was tested, and the “Percent Effect” value was -8.312%. With `O=C(c1ccno1)N1CCN2C(=O)N(Cc3ccc(F)cc3)C[C@H]2C1` the “Percent Effect” value was -2.469%. For `O=C(c1cccc2cccnc12)N1CCCN(c2cccnn2)CC1`, the “Percent Effect” value was 11.56%. `O=C(c1cnc2n1CCCC2)N1CCCC1` was tested, and the “Percent Effect” value was 17.49%. `CC(C)(CNC(=O)NCCc1ccn(-c2ccccc2)n1)C(N)=O` was tested, and the “Percent Effect” value was 145.8%. For `O=S(=O)(c1ccc2c(c1)OCCO2)N1CCC(OCc2ccccn2)C1` (stereo unspecified), the “Percent Effect” value was -6.121%. `N#Cc1cccc(N2CCC(c3nccn3Cc3cscn3)CC2)n1` was tested, and the “Percent Effect” value was 19.37%. For `CC(C)N1CCCCC1c1nc(N(C)C)ncc1I.Cl` (stereo unspecified), the “Percent Effect” value was 76.51%. With `COCCC(=O)N1C[C@H]2CC[C@@H]1CN(C1Cc3ccccc3C1)C2` the “Percent Effect” value was 12.41%. In the case of `Cc1cccc(NC(=O)CN2C(=O)CC(C)(C)c3ccccc32)n1`, the “Percent Effect” value was 106.1%. With `CC(C)(C)c1noc(CCCC(=O)N2CCCC(c3ccn[nH]3)C2)n1` (stereo unspecified) the “Percent Effect” value was -11.26%. With `Cc1c(NC(=O)N(C)CCCc2cnn(C)c2)cnn1C` the “Percent Effect” value was -9.365%. In the case of `CCc1cc(O)nc(C2CCCN2C(=O)COC)n1` (stereo unspecified), the “Percent Effect” value was 126%. With `Cl.Fc1ccc(CN2CCC(c3n[nH]c4ncccc34)CC2)cc1F` the “Percent Effect” value was 3.09%. With `OC(COc1ccccc1)CN1CCC(c2ccn[nH]2)CC1` (stereo unspecified) the “Percent Effect” value was 2.003%. With `COc1cccc(OCC2CCCN(C(=O)CCCn3cccn3)C2)c1` (stereo unspecified) the “Percent Effect” value was -37.97%. `CN(C)c1ncc(-c2ccc(C(N)=O)cc2)c(C2CNCCO2)n1` (stereo unspecified) was tested, and the “Percent Effect” value was 99.82%. In the case of `CN(C)C(=O)COCC1C[C@@H]2OCCN(Cc3ccco3)[C@H]2C1` (stereo partly specified), the “Percent Effect” value was -1.169%. With `Cl.O=C(c1ccccc1)N1CCC2(CC1)CNc1c(F)cccc12` the “Percent Effect” value was 97.7%. For `Cc1cccc(CN2CCC(n3cc(CCO)nn3)CC2)c1C`, the “Percent Effect” value was 4.105%. In the case of `OC1(CNCCc2nc3c(s2)CCCC3)CNCCOC1` (stereo unspecified), the “Percent Effect” value was 109%. For `Cc1cnn(C2CCCN(C(=O)CCCOc3ccccc3F)C2)c1` (stereo unspecified), the “Percent Effect” value was 143.9%. With `COCC(C)N(C)C(=O)c1ccc2nncn2c1` (stereo unspecified) the “Percent Effect” value was 2.79%. With `Cc1noc(C)c1CNC(=O)c1ccc(NC2CC2)nc1` the “Percent Effect” value was 4.161%. `COCC(=O)N1CCC(c2nc3ccc(-c4ccccc4)cn3n2)CC1` was tested, and the “Percent Effect” value was 4.971%.
